Measurements as given in PubChem BioAssay (NCI).
About 83,000 compounds went through this panel and 20% of them were active in at least one assay; those are over-represented in the sample as a whole.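 Negative percent growth values reflect cell death: -40 means 40% of the cells present at the start died, and -100 means all died.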 Values without a mark were called inactive. Calls of active or inactive are those of the source. How the source made its calls: active means growth percent below 10; inactive means the rest.

Legend:
Test in all cases: NCI-60 one-dose screen, 48 h (100 = growth as untreated, 0 = no growth, -100 = all killed)
Settings in all cases: 10 µM unless noted
SR leukemia = test system: SR leukemia
RPMI-8226 leukemia = test system: RPMI-8226 leukemia
OVCAR-8 ovarian = test system: OVCAR-8 ovarian
OVCAR-5 ovarian = test system: OVCAR-5 ovarian
OVCAR-4 ovarian = test system: OVCAR-4 ovarian
SK-OV-3 ovarian = test system: SK-OV-3 ovarian
IGROV1 ovarian = test system: IGROV1 ovarian
OVCAR-3 ovarian = test system: OVCAR-3 ovarian
HS 578T breast = test system: HS 578T breast
NCI/ADR-RES ovarian = test system: NCI/ADR-RES ovarian

Structure (SMILES) | growth (SR leukemia) | growth (RPMI-8226 leukemia) | growth (OVCAR-8 ovarian) | growth (OVCAR-5 ovarian) | growth (OVCAR-4 ovarian) | growth (SK-OV-3 ovarian) | growth (IGROV1 ovarian) | growth (OVCAR-3 ovarian) | growth (HS 578T breast) [%] | growth (NCI/ADR-RES ovarian)
O=C1OC(c2ccccc2)=N/C1=C\c1ccc([N+](=O)[O-])cc1 | 97.3% | 102% | 111% | 92.8% | 114% | 109% | 100% | 106% | 82.6 | 104%
COc1cccc(C2CC(=O)Nc3c2c(C)nn3-c2nc3ccccc3[nH]2)c1OC (stereo not drawn) | 33.2% | 70.4% | 55% | 114% | 74.4% | 79.9% | 3.88% (active) | 74% | – | 73.2%
C/C(=N\NC(=O)CC#N)c1cc2cc(Cl)ccc2o1 | 84.8% | 90.2% | 109% | 105% | 91.5% | 98.8% | 96.8% | 102% | 14.9 | 110%
CCC(=O)Oc1cc(/C=C/C(=O)O[C@H]2C[C@H]3CN4CCc5c([nH]c6cc(OC)ccc56)[C@@H]4C[C@@H]3[C@@H](C(=O)OC)[C@@H]2OC)ccc1OC | 1.95% (active) | 39.9% | 86.8% | 87% | 56.9% | 86.5% | 88.5% | 73.1% | – | 87.1%
COc1cc(OC)cc(-c2n[nH]nc2-c2ccc3c(c2)OCO3)c1 | 14.4% | 26.2% | 28.6% | 4.97% (active) | 52.5% | 16.3% | 39.5% | 10% | 12.1 | 3.37% (active)
COc1cc(-c2csc(NC(=O)c3cc(C(F)(F)F)cc(C(F)(F)F)c3)n2)cc(OC)c1OC | 40.4% | 14.1% | 25.5% | 60.1% | 23.4% | 35.4% | 46% | 10.6% | 35.1 | 16.2%
O=C(/C=C/CN1CCOCC1)Nc1cc2c(Nc3ccc(F)c(Cl)c3F)ncnc2cc1OCCOC(F)F | 60.7% | 17.8% | 49.6% | 49.6% | 54.7% | 11.8% | -11.1% (active) | 48.9% | 23.1 | 36.2%
Cc1nc(Nc2cccnc2)sc1C(=O)/C=C/c1ccc(F)cc1 | 18.6% | 1.5% (active) | 21.8% | 56.4% | 63.8% | 71.6% | 29.9% | 5.9% (active) | 96.4 | 38.4%
CC(=O)OCC1OC(OCC2OC(OC(C)=O)C(OC(C)=O)C(OC(C)=O)C2OC(C)=O)C(OC(C)=O)C(OC(C)=O)C1OC(C)=O (stereo not drawn) | 98% | 99.3% | 95.2% | 101% | 107% | 89.9% | 106% | 109% | 97.2 | 101%
COc1ccc(OC)c(C(=O)c2oc3ccc(Br)cc3c2N)c1 | 10.2% | -16.5% (active) | 16.6% | 45.5% | 49.4% | -6.27% (active) | 41.2% | 3.65% (active) | – | 15.1%
O=C(Nc1ccc(I)cc1)c1cccc([N+](=O)[O-])c1O | 31.6% | 6.95% (active) | 17.1% | 43.4% | 19.1% | -2.55% (active) | 30.4% | 7.89% (active) | – | 9.57% (active)
O=S(=O)(NCCCNc1nccc(-c2c(-c3ccc(F)c(O)c3)nc3sccn23)n1)c1ccc(Cl)cc1 | 61.6% | 43.1% | 52.9% | 129% | 99.1% | 85.3% | 80.2% | 88.7% | – | 103%
O=C(c1c[nH]c2ccccc12)C(Sc1nc2ccccc2c(=O)[nH]1)c1ccccc1 (stereo not drawn) | 67.9% | 91.1% | 93.3% | 88% | 95.9% | 104% | 19.1% | 96.6% | – | 99.8%
COc1ccc(-c2cn[nH]c2-c2cc(OC)c3c(c2)OCO3)cc1 | 5.61% (active) | -1.3% (active) | 11.7% | 46.1% | 51% | -1.1% (active) | -17.2% (active) | -12.3% (active) | – | 5.12% (active)
CCCCC(N)(C(=O)O)C1CCCC1 (stereo not drawn) | 96.4% | 111% | 97.2% | 97.8% | 103% | 117% | 110% | 116% | – | 97.4%
Cc1ccc(C2=NN(c3ccc(S(=O)(=O)NC(=O)NCc4ccccc4)cc3)C(c3ccc(N(C)C)cc3)C2)c(C)c1 (stereo not drawn) | 21.5% | 16.6% | 30.6% | 55.1% | 57.7% | 88.3% | 54.1% | 38.3% | – | 33.7%
CCN(Cc1ccccc1)c1ccc(SC#N)cc1 | -9.48% (active) | 80.3% | 85.9% | 97.2% | 50.5% | 107% | 103% | 46.2% | – | 81.9%
COc1ccc(NC(=O)CSc2nc3ccc(Cl)cc3c(=O)n2-c2ccccc2C(F)(F)F)c(OC)c1OC | 89.6% | 83.3% | 39.3% | 96.9% | -4.33% (active) | 30.2% | 75.3% | 82.5% | – | 72.4%
O=S(=O)(NCCCNc1nccc(-c2c(-c3ccc(O)cc3)nc3sccn23)n1)c1ccc(F)cc1 | 3.07% (active) | -13% (active) | 14.2% | 14.4% | 14.9% | -4.21% (active) | 5.53% (active) | 23% | – | 48.9%
O=C(Nc1cc(C(F)(F)F)cc(C(F)(F)F)c1)Nc1ccc(OCc2nnc(-c3ccc(Cl)cc3)o2)c(F)c1 | 0.985% (active) | 3.52% (active) | 10.6% | -5.15% (active) | 24% | 5.55% (active) | 32.7% | 16% | – | 4.95% (active)
CCn1cc(C(=O)O)c(=O)c2cc(F)c(N3CCN(S(=O)(=O)c4ccc(OC)c(OC)c4)CC3)cc21 | 88.3% | 99.3% | 102% | 102% | 110% | 135% | 108% | 109% | – | 107%
O=C(O)c1cn(C2CC2)c2cc(N3CCN(S(=O)(=O)c4ccc(Cl)c(Cl)c4)CC3)c(F)cc2c1=O | -25.1% (active) | 4.86% (active) | 5.48% (active) | 12.5% | 20.8% | 26.8% | 29.3% | 9.87% (active) | – | 53.5%
COc1ccc(S(=O)(=O)N2CCN(c3cc4c(cc3F)c(=O)c(C(=O)O)cn4C3CC3)CC2)c(OC)c1 | 81.6% | 86.7% | 92.4% | 110% | 101% | 98.6% | 101% | 95.8% | – | 102%
CNC(C)=O | 88.2% | 103% | 102% | 95.8% | 104% | 102% | 105% | 75.8% | – | 102%
Cc1cc(C)c(NC(=O)c2sc3nc4c(cc3c2N)CN(Cc2ccccc2)CC4)c(C)c1 | 10.1% | 20.9% | 46.6% | 57.1% | 31.6% | 23.9% | 24.1% | -3.04% (active) | – | 18.5%
COc1c(NC[C@H]2OC(O)[C@H](O)[C@@H](O)[C@@H]2O)c(=O)c1=O (stereo partly drawn) | 119% | 101% | 101% | 103% | 84.4% | 106% | 120% | 113% | – | 101%
CCN(CC)CCC(=O)c1cccc2ccccc12 | 53.4% | 44.4% | 104% | 98.3% | 119% | 121% | 101% | 113% | – | 104%
COc1cc(NC(=O)CSc2nc3ccc(C)cc3c(=O)n2-c2ccccc2)cc(OC)c1OC | 42.3% | 76.3% | 87.4% | 99.5% | 68.9% | 107% | 89.6% | 84.4% | – | 75.5%
CCC(C)NCC(=O)O (stereo not drawn) | 93.5% | 90.1% | 110% | 96% | 105% | 106% | 110% | 111% | – | 110%
